Assay results: PubChem BioAssay AID652010 (The Scripps Research Institute Molecular Screening Center, 2013)
The campaign covered roughly 370,000 compounds. About 4,100 (1.1%) were called active. The entries come from a sample that favours actives as a whole. A number with no mark means an inactive call.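 The calls were made as follows: active = inhibition above the mean over all tested compounds plus 3 SD (cut at about 3.6% in these data); inactive = the rest.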

test: relief of DAX-1 repression of SF-1 activity – cell-based, luminescence, SF-1 (NR5A1), full-length DAX-1, primary screen (AID 652010); conditions: HEK293T StAR-luciferase reporter, SF-1/DAX-1 repression relief; at 6.8 µM; active compounds read high;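 also: 0% = DAX-1 cells with DMSO and 100% = cells lacking DAX-1 with DMSO; higher inhibition means more luminescence from relief of DAX-1 repression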

SMILES	inhibition
COc1ccc(-c2cn3ccc(C)cc3n2)cc1	5.29% (active)
O=c1[nH]c(-c2ccccc2)cn1C1CCN(Cc2ccc(-c3nc4ccc(F)cc4nc3-c3ccccc3)cc2)CC1	-0.54%
CC(C)C[C@H]1CN([C@@H](CC(C)C)CN2CCC[C@@H]2CN2C(=O)C(=O)NC[C@@H]2Cc2ccccc2)C(=O)C(=O)N1CCc1ccccc1	-1.31%
CSCCC(NC(=O)c1ccco1)C(=O)Nc1cc(C)ccn1 (stereo unspecified)	11% (active)
Cc1nn(-c2ccc([N+](=O)[O-])cc2)c(N)c1-c1ccccc1	4.84% (active)
CC(C)(C)n1nc(C2CC2)c(Br)c1NC(=O)c1ccccc1F	-1.59%
OC(c1ccccc1)(c1ccccc1)C1CCN(CCCOc2ccc(-c3ccsc3)cc2)CC1	-0.82%
CC(=O)N1CCc2cc(S(=O)(=O)NCCC(=O)N3CCCC3)ccc21	-1.5%
COc1ccc(-c2ccc(CN3C(CC(C)C)C(=O)N(Cc4cn(CC5CCCCC5)nn4)CCS3(=O)=O)cc2)cn1 (stereo unspecified)	3.92% (active)
COc1ccc(NS(=O)(=O)c2ccc(C)c(C(=O)NCC(c3cccs3)N3CCOCC3)c2)cc1 (stereo unspecified)	1.82%
COC(=O)c1ccc(CN2C(=O)NC(c3ccccc3)(c3ccccc3)C2=O)o1	0.15%
O=C(Nc1ccc(F)cc1)c1cc2c(s1)CCCC2	2.02%
O=C(c1ccc(Cl)c(S(=O)(=O)N2CCCCC2)c1)N1CCCCCC1	-3.11%
N#CCC[C@H]1CC[C@]2(CCCN(Cc3ccc(Cl)cc3)C2)O1	0.06%
O=C(Nc1ccccc1C(=O)N1CCOCC1)c1ccc(Cl)cc1	-0.37%
O=C(Nc1ccn(Cc2ccccc2)n1)c1cccc(F)c1	4.43% (active)
Cc1ccsc1C(=O)NC1CCCCC1C (stereo unspecified)	-0.66%
Cc1ccc(OCCCC(=O)Nc2ccc3c(c2)OCCO3)cc1	-0.75%
COc1ccc(CCOC2OC(CO)C(OC(=O)/C=C/c3ccc(O)c(OC)c3)C(O[C@H]3O[C@@H](C)[C@H](O)[C@@H](O)[C@H]3O)C2O)cc1O (stereo partly specified)	4.55% (active)

SMILES	inhibition
O=C(Cn1c(=O)sc2ccccc21)Nc1ccc2c(c1)OCCO2	-1.14%
CCCOc1ccc(C(=O)NCCc2ccccc2)cc1	5.47% (active)
CCC(CC)c1nnc(NC(=O)C2=COCCO2)s1	1.13%
COc1ccc(N2C(=O)CN=C2Nc2cccc(C)c2C)cc1OC	-0.59%
COc1ccccc1CCC(=O)OCC(=O)N1CCN(S(=O)(=O)c2ccc(C)cc2C)CC1	4.53% (active)
CN(CC(=O)Nc1ccc(F)cc1)CC(=O)N1CCCCC1	3.7% (active)
COC(=O)[C@]12C[C@H](CC(=O)NCCc3ccccc3OC)C(=O)N(Cc3ccccc3)C1=C[C@H](C(C)C)O[C@@H]2C1CC1	0.15%
O=C(NCc1ccco1)c1nn2cccnc2c1Cl	0.65%
CN1CCN(C(=O)c2ccc(-c3ccc(Br)cc3)o2)CC1	4.56% (active)
Cc1nn(Cc2ccc(Cl)c(Cl)c2)c(C)c1NC(=O)c1cc(C2CC2)on1	-1.2%
Cc1ccc(-c2nnc(SCC(=O)Nc3ccc(Oc4ccccc4)cc3)n2Cc2ccco2)cc1	-2.13%
O=C(NCc1cccs1)C1CCN(S(=O)(=O)c2ccccc2[N+](=O)[O-])CC1	0.71%
O=C(Nc1nnc(-c2ccccc2F)s1)c1ccccc1F	0.85%
C=CCN1C(=O)[C@@H](CC(=O)NCCCCc2ccccc2)[C@]2(C(=O)OCC)CCCCC/C=C/12	-0.85%
O=C(CN1C(=O)c2ccccc2S1(=O)=O)N1CCc2ccccc21	-2.91%
CCc1ccccc1NC(=O)CSc1nnc(-c2cccs2)o1	-1.18%
COc1ccccc1-c1cc(C(=O)N2CCCCC2)no1	9.11% (active)
CC(C)(C)c1csc(NC2=NS(=O)(=O)c3ccccc32)n1	5.84% (active)
COc1ccnc(C(=O)N2CCC(Oc3cccnc3)CC2)c1	-0.42%

SMILES	inhibition
CCCCCCc1cc2cc(-c3nnc(-c4cccc(OC)c4)o3)c(=O)oc2cc1O	1.42%
O=S1(=O)c2c(cccc2N2CC[C@H](O)C2)O[C@@H]2CCN1C2	-0.61%
C=CCOC/C=C/C#CCN(CC=C)Cc1ccc(OC)cc1OC	-0.5%
CCc1nonc1NC(=O)c1oc2ccc(Cl)cc2c1C	0.27%
COc1ccc([N+](=O)[O-])cc1C1NN=C(c2cccc3ccccc23)S1 (stereo unspecified)	0.7%
CN(C)S(=O)(=O)c1cccc(C(=O)N/N=C\c2ccco2)c1	0.25%
CCC(=O)Nc1ccc(C(=O)Nc2cc(C)on2)cc1	-0.34%
CN(C)c1ccc(NC(=O)c2ccncc2)c2ccccc12	-0.26%
COc1ccc(-c2cc(-c3nnc(SCc4ccc([N+](=O)[O-])cc4)n3N)[nH]n2)cc1	-1.87%
CC(=O)OC12CCCN(C1)/C(=C/c1ccncc1)C2 (stereo unspecified)	0.29%
COc1cc(C(C)=O)ccc1OC(=O)CN1C(=O)c2ccccc2C1=O	-0.4%
CN1CCN(C(=O)c2ccc(NC(=O)c3ccc(Br)o3)cc2)CC1	0.03%
O=S(=O)(NCC1CCCO1)c1ccc2ccccc2c1 (stereo unspecified)	-0.46%
Cc1nn(-c2ccccc2)c2c1C(c1cccc([N+](=O)[O-])c1)N(c1ccccc1)C(=O)N2 (stereo unspecified)	-0.06%
CC(C)N(Cc1nnc(-c2ccc(Cl)cc2)o1)C(=O)C1=COCCO1	-1.6%
Cc1ccc(C(=O)Nc2nc(N)n(-c3ccccc3)n2)cc1	0.57%
CCOC(=O)N1CCN(S(=O)(=O)c2ccc3c(c2)C(C)C(=O)N3)CC1 (stereo unspecified)	0.76%
CC1(C)NC(=O)N(CC(=O)N2CCN(S(=O)(=O)c3ccccc3F)CC2)C1=O	-1%
